Rows were chosen to be rich in hits. Some 1.3% of all compounds tested hit in one or more screens of this group.
TRPV1 ag: human TRPV1 agonism; Q8NER1; TRPV1-expressing cells, Fluo-8 calcium influx, agonist mode; activation, % at 8.33 µM; 0.19% of 320,000 active; in the data active = activation above about 80%; inconclusive = between about 30% and that limit; also: 0% is about no effect
Target sequence (Q8NER1 whole entry, looked up): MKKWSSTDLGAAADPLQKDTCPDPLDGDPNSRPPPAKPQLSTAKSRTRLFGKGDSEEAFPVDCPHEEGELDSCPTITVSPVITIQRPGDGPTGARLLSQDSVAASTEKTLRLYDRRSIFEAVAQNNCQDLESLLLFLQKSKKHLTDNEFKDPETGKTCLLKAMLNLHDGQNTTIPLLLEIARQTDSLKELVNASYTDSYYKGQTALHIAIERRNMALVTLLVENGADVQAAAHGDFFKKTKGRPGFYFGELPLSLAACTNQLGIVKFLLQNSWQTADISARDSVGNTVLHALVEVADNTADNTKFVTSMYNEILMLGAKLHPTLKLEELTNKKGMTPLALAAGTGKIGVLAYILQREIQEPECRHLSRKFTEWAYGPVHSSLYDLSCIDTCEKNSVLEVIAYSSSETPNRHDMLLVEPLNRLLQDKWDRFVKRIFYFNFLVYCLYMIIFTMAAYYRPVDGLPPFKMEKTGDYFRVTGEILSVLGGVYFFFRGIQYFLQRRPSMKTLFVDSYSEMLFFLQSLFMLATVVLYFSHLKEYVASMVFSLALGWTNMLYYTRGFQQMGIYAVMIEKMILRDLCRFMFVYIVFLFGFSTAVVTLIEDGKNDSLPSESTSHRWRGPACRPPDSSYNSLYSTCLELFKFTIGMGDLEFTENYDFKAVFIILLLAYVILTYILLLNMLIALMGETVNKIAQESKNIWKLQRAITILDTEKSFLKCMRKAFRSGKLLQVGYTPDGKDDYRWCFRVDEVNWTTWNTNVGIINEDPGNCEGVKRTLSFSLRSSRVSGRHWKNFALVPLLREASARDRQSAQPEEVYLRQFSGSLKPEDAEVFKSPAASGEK
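TRPV1-expressing cells were cultured overnight at 35.5C and loaded with Fluo-8 calcium dye for 40 to 90 min at room temperature. After a 10 s baseline, compound was added and calcium influx was read kinetically for 3 min (ex 480/em 520 nm).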
KCNH2 3.1 block: inhibitors of human KCNH2 3.1 potassium channel isoform; AID 720553; U2OS KCNH2 3.1, thallium flux FluxOr; active compounds read low; activity change, % (tested at about 1.8 µM); 0.95% of 340,000 active;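 active = maximum activity change below -70%; inconclusive = maximum activity change from -70% to -50%; inactive = maximum activity change above -50%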;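 also: thallium influx rate constant from kinetic fluorescence after stimulation buffer; % is scaled to controls: 0 for no effect and ±100 for the full control effect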
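We transduce U2OS cells with the mutant 3.1 virus, culture them overnight, load FluxOr with Red40 quencher for 45 min, then add stimulation buffer and read kinetically for 2 min to derive a normalized rate constant.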
TRPV1 PAM: enhances activation of the human vanilloid receptor TRPV1; Q8NER1; TRPV1-expressing cells, Fluo-8 calcium influx, capsaicin EC20 potentiation; potentiation, % at 8.33 µM; 0.02% of 320,000 active; in the data active = potentiation above about 80%; inconclusive = between about 30% and that limit; also: 0% is about no effect
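TRPV1-expressing cells were cultured overnight at 35.5C and loaded with Fluo-8 calcium dye for 40 to 90 min at room temperature. After a 10 s baseline, compound was added and calcium influx was read kinetically for 3 min (ex 480/em 520 nm).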
hERG WT inh: KCNH2 (human, wildtype) channel inhibition. activity change, % at 1.84 µM. U2OS, BacMam KCNH2, thallium flux FluxOr; active compounds read low. Q12809. 0.37% of 340,000 active. AID 720551;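 active = maximum activity change below -70%; inconclusive = maximum activity change between -70% and -50%; inactive = maximum activity change above -50%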; also: % is scaled to controls: 0 for no effect and ±100 for the full control effect
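U2OS cells transduced with wild-type KCNH2 virus are loaded with FluxOr dye for 45 min, and thallium flux is measured in kinetic reads before and after stimulation buffer. Rate constants are normalized to DMSO controls.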
Starred values were filed as active, the others as inactive; u = inconclusive; x = no result given.

SMILES	TRPV1 ag	KCNH2 3.1 block	TRPV1 PAM	hERG WT inh
Cc1cccc(NS(=O)(=O)c2cc3c4c(c2)CCN4C(=O)CC3)c1C	-2	-1	-12	-173*
Cc1cccc(N(C)S(=O)(=O)c2ccc3[nH]cc(C(=O)N4CCOCC4)c(=O)c3c2)c1	x	-16	x	-8
O=C(Nc1cccc(O)c1)c1ccc(Br)c(S(=O)(=O)N2CCCCC2)c1	u	-92*	5	-10
COc1cccc(Nc2nnc(SCC(=O)Nc3sccc3C(N)=O)s2)c1	2	-97*	24	-6
O=C(C1CCC(CNS(=O)(=O)c2cccs2)CC1)N1CCN(c2ccc(Cl)cc2)CC1 (stereo unspecified)	0	-25	-9	-3
O=C(Nc1cccc([N+](=O)[O-])c1)c1ccc(-c2ccccc2)cc1	87*	u	17	-21
COc1ccc(NC(=O)c2cccc(S(=O)(=O)N3CCc4ccccc43)c2)c(OC)c1	x	9	x	-89*
CCCCN(CCCC)CC(O)COc1ccccc1C(=O)Nc1ccccc1 (stereo unspecified)	4	-74*	4	22
O=C(OCc1cccc(C(F)(F)F)c1)c1cc(S(=O)(=O)N2CCOCC2)ccc1F	18	13	u	-7
CC(Oc1ccc2c3c(c(=O)oc2c1)CCCC3)C(=O)NCc1cccnc1 (stereo unspecified)	u	-7	-27	-1
Cn1c(Cl)c(/C=N/OC(=O)C2CC2)c2ccccc21	1	-92*	4	3
Cc1ccc(NC(=O)c2ncn(CC(=O)NCc3ccc4[nH]ccc4c3)n2)cc1C	x	-30	x	-1
Cc1ccc(-c2nn(C)c(=O)c3ccccc23)cc1CNC(=O)NC1CCCCC1	-4	-166*	u	-142*
c1ccc(OCCN2CCN(C(c3ccccc3)c3ccccc3)CC2)cc1	10	-96*	12	-43
CC(=O)NCCCc1nc2ccccc2n1Cc1cc(C)ccc1C	89*	24	2	-5
COc1ccc2oc(C(=O)OCc3nnc(-c4ccccc4)o3)c(C)c2c1	15	-22	-5	-6
Nc1nc(N)c2[nH]cnc2n1	x	-92*	x	-4
CN(Cc1ccccc1)c1ncnc2sccc12	7	-7	21	-124*
C[C@@H](CN1CCC(Cc2ccccc2)CC1)[C@@H](O)c1ccc(O)cc1	1	-217*	-7	37
O=C(N/C=C/c1ccccc1)c1ccccc1	83*	x	-10	x
COc1ccc(CN2CCCC(C(=O)c3ccc(SC)cc3)C2)cc1Cn1cccn1 (stereo unspecified)	16	-82*	-3	-96*
CC(=O)c1cccc(N(C(=O)Cn2nnc3ccccc32)C(C(=O)NCC2CCCO2)c2ccc(N3CCOCC3)cc2)c1 (stereo unspecified)	1	1	5	-14
CC(C)n1c(N2CCN(C(=O)Nc3ccc(Cl)cc3)CC2)nc2ccccc21	82*	4	-15	16
COc1nnc(-c2ccc(C)cc2)c2ccccc12	0	-90*	1	-4
O=C(CN1CCCC1c1cccs1)Nc1cc(S(=O)(=O)N2CCCCC2)ccc1Cl (stereo unspecified)	x	3	x	2
SMILES	TRPV1 ag	KCNH2 3.1 block	TRPV1 PAM	hERG WT inh
CCOC(=O)c1c(C)[nH]c(C)c1S(=O)(=O)NCC1CCN(Cc2cccc(Cl)c2)CC1	2	-121*	-11	-4
O=C1c2ccccc2[C@@H]2C[C@@H](O)[C@H](Nc3cccc(C(F)(F)F)c3)CCN12	x	6	x	9
CCNC(=O)c1cc(S(=O)(=O)N2CCSCC2)ccc1OC	6	20	-16	-7
O=C(COC(=O)c1ccc(Cl)c(S(=O)(=O)N2CCN(c3ccc(F)cc3)CC2)c1)Nc1cccc(Cl)c1	0	-82*	3	-16
COCCn1c(SCc2ccc(F)cc2)nc2c1c(=O)[nH]c(=O)n2C	2	-9	-13	-5
O=C(Nc1ccccc1SCC1CSc2nc3ccccc3c(=O)n21)c1cccc(Cl)c1 (stereo unspecified)	-3	-84*	-2	-32
O=C(c1ccco1)N1CCN(C(=O)C2CC(=O)N(c3ccc(Cl)cc3)C2)CC1 (stereo unspecified)	-1	-95*	0	-12
Cc1noc(/C=C/N(C)C)c1S(=O)(=O)N1CCCC(C(=O)Nc2ccccc2F)C1 (stereo unspecified)	2	9	u	-4
N#Cc1ccccc1OCC(=O)NC(=O)NC1CCS(=O)(=O)C1 (stereo unspecified)	1	7	2	-12
CN(Cc1ccccc1)C(=O)CN1C(=O)NC2(CCCc3sccc32)C1=O (stereo unspecified)	x	19	x	-7
COc1cc2c(cc1OC)-c1cc(Nc3ccc(C(=O)O)cc3)nc(=O)n1CC2	-5	-93*	-6	7
O=C1CC(N(CCc2ccccc2)C(=S)Nc2ccccc2)C(=O)N1c1ccc(F)cc1 (stereo unspecified)	29	-80*	5	-2
O=C(NCc1ccc2c(c1)OCO2)c1ccc(Cl)c(S(=O)(=O)N2CCOCC2)c1	4	-94*	-4	0
CC(C)(C)C(=O)N1CCN(c2nc3ccc(Cl)cc3s2)CC1	u	8	-3	4
Cc1ccc(C(=O)Nc2ccc3cn[nH]c3c2)cc1S(=O)(=O)N1CCOCC1	92*	4	11	-5
CC1(C)Cc2c(cnn2-c2ccccc2)C(NC(=O)c2ccoc2)C1 (stereo unspecified)	9	-41	-8	u
Cc1ccc(CN2CCNC(=O)C2CC(=O)NCc2cc(C)n(C)n2)cc1 (stereo unspecified)	-3	5	-1	3
Cc1cc(C)c(C#N)c(SCC(=O)Nc2c(C)n(C)n(-c3ccccc3)c2=O)n1	x	-21	x	-8
O=C(CN1CCN(CCC(=O)Nc2ccccc2F)CC1)Nc1ccc(Cl)cc1	1	-108*	2	-102*
CCn1cc(C2=NC(C)CO2)c2ccccc21 (stereo unspecified)	18	-71*	-13	-7
COc1ccc(C2c3[nH]c4ccccc4c3CCN2Cc2cccn2-c2ncccn2)cc1C (stereo unspecified)	7	-79*	8	u
Cc1cc(N/N=C/c2ccccc2)nc(N2CCOCC2)n1	86*	-6	-13	0
COc1ccccc1OC(C)C(=O)Nc1ccc(S(=O)(=O)N2CCN(C)CC2)cc1 (stereo unspecified)	0	-1	2	-12
Cc1c(C(=O)N2CCCCC2CCN2CCCC2=O)oc2c(F)cccc12 (stereo unspecified)	-3	-2	-6	-5
Cc1ccc(-c2nc3scc(CCNS(=O)(=O)c4ccc(Oc5ccccc5)cc4)n3n2)cc1	7	x	11	x
SMILES	TRPV1 ag	KCNH2 3.1 block	TRPV1 PAM	hERG WT inh
COc1ccc(/C=N/NC(=O)c2ccccc2)cc1CN1CCN(c2ccc(F)cc2)CC1	13	-107*	-7	-108*
CCCCNC(=O)c1cn(CC)c2ccc(S(=O)(=O)N3CCCC3)cc2c1=O	u	-15	-11	-4
Cc1ccc(N(C(=O)CNC(=O)c2ccco2)C(C(=O)NC2CCCCC2)c2cccnc2)cc1 (stereo unspecified)	3	3	13	0
Cc1ccnc(NC(=O)c2cccc(S(=O)(=O)N3CCN(c4ccc(F)cc4)CC3)c2)c1	3	-72*	-9	-26
C[C@]12c3[nH]c4ccccc4c3CCN1C(=O)C(CC(=O)NCCCn1ccnc1)C[C@@H]2C(=O)N1CCCCC1 (stereo partly specified)	x	5	x	-3
Cc1ccc(OCc2nc(-c3ccc(Cl)cc3)n[nH]2)cc1	2	-10	15	-74*
C#CCOCCOCCOCCNc1nc(N2CCN(C(=O)[C@H](CC(N)=O)n3cc([C@@H](N)C(C)C)nn3)CC2)nc(N2CCN(C(=O)[C@H](CC(N)=O)n3cc([C@@H](N)C(C)C)nn3)CC2)n1	x	7	x	16

Compound activity as filed in PubChem.
